Measurements published in PubChem BioAssay.
Active and inactive are the calls of the source. Rule as the data show it: active = fold change permeability below about 0.7 or above about 1.3; inactive = in between.

assay: compounds altering in vitro BBB leakiness – cell-based, FITC-avidin fluorescence, HTS, primary screen (AID 1963498); details: brain endothelial barrier, actives lie on both sides; also: test concentration not given here

Row | Compound | fold change permeability
1 | O=C(O)C1CCCNC1 (stereo not given) | 1.3 (active)
2 | N#Cc1ccc(-c2csc(NN=C3CCCC3)n2)cc1 | 1.7 (active)
3 | CC(C)N1CCN(S(=O)(=O)c2ccc(NC(=O)c3ccc(C(F)(F)F)cc3[N+](=O)[O-])cc2)CC1 | 1.4 (active)
4 | CN1C[C@H](C(=O)N[C@]2(C)O[C@@]3(O)[C@@H]4CCCN4C(=O)[C@H](Cc4ccccc4)N3C2=O)C[C@@H]2c3cccc4[nH]cc(c34)C[C@H]21 | 1.4 (active)
5 | CCCCCCNC(=O)n1cc(F)c(=O)[nH]c1=O | 0.9 (inactive)
6 | O=[N+]([O-])c1ccc(CNc2nc(NCc3cccc(C(F)(F)F)c3)nc3nc[nH]c23)cc1 | 1.3 (active)
7 | N[C@H](C(=O)O)[C@H](O)c1ccc(O)c(O)c1 | 0.9 (inactive)
8 | CN1CCN(C(=O)c2ccc(-n3nc(-c4ccc(C(=O)O)cc4)cc3-c3cc(C(C)(C)C)cc(C(C)(C)C)c3)cc2)CC1 | 1 (inactive)
9 | CCC(C)N(C)C(=O)c1cc2ccccc2c(-c2ccccc2Cl)n1 (stereo not given) | 0.9 (inactive)
10 | COc1ccc2cccc(CCNC(C)=O)c2c1 | 0.8 (inactive)
11 | COc1ccc(Oc2c(Cl)cnn(C3c4ccccc4-c4ccccc43)c2=O)cc1 | 1.4 (active)
12 | COCCNC(=O)COc1ccc(OCCNC[C@H](O)COc2ccccc2)cc1 | 1 (inactive)
13 | CCn1cc(C(=O)O)c(=O)c2cc3c(cc21)OCO3 | 1 (inactive)
14 | COc1ccc2c(c1OC)C(=O)O[C@@H]2[C@H]1c2c(cc3c(c2OC)OCO3)CCN1C | 1 (inactive)
15 | O=C1NC(=O)c2cc(Nc3ccccc3)c(Nc3ccccc3)cc21 | 0.9 (inactive)
